# LmPK inh: qHTS Assay for Inhibitors of Leishmania Mexicana Pyruvate Kinase (LmPK); purified LmPK, Kinase-Glo ATP luminescence, 1 h; Potency, µM (titrated, usually from 57.5 µM), inactives show top-dose activity change, negative = inhibition, usual class: inhibitors; Q27686; 0.37% of 290,000 active; AID 1721, 2009
# Target sequence (Q27686 whole entry, looked up): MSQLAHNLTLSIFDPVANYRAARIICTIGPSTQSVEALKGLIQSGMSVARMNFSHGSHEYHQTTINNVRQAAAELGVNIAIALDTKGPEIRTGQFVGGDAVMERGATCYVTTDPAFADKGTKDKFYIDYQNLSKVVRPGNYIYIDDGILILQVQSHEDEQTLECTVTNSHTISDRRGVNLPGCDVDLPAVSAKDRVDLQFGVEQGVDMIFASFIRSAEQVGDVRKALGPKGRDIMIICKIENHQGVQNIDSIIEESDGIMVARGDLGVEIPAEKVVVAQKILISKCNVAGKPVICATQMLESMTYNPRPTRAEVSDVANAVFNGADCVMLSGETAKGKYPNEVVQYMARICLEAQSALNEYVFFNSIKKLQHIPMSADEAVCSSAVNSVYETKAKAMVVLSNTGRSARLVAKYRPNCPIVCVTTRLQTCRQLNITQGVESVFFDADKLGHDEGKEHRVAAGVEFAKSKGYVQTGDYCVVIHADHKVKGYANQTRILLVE
#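 In 50 mM imidazole pH 7.2 with 7 mM MgCl2, LmPK (0.1 nM) turned over PEP (0.5 mM) and ADP (0.1 mM) for 1 h at room temperature. Luciferase read-out of ATP.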
# FBPA Giardia inh: qHTS Assay for Inhibitors of Fructose-1,6-bisphosphate Aldolase from Giardia Lamblia. purified Giardia FBPA. Potency, µM (titrated, usually from 59.6 µM), for inactives: top-dose activity, negative = inhibition, most hits filed as inhibitors. 0.71% of 290,000 active. AID 2451, 2010; also: nearly all actives have a fitted effect of over 55% in size
#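 Giardia FBPA (40 nM reagent) was preincubated 10 min at RT with compound (up to 57.5 uM final), then substrate plus GAPDH/TPI/NAD/arsenate coupling system with diaphorase/resazurin was added; resorufin fluorescence (525/598 nm) was read after 20 min.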
# RE007 growth inh: qHTS Assay for Inhibitors of the HIV-1 protein Vpr. S. pombe RE007 Vpr strain, BacTiter-Glo ATP luminescence, 24 h. Potency, µM (doses to about 92.2 µM), for the others: at the top dose activity change, negative = less growth, actives largely listed as inhibitors. 0.21% of 360,000 active. AID 651644, 2012; active = well fitted falling curve with a large enough effect; inconclusive = small, poorly fitted or top-dose-only effect; inactive = no such curve, though single readings can be large or run the other way; also: nearly all actives have a fitted effect of over 50% in size
#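 Fission yeast RE007 carrying one integrated HIV-1 vpr copy, seeded at OD 0.01 in PMG+AL medium with 23 nL pinned compound. Grown 24 h at 30 degrees; viability read by BacTiter-Glo luminescence after 5 min.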
# Sm TGR inh: qHTS Assay for the Inhibitors of Schistosoma Mansoni Peroxiredoxins | Schistosoma mansoni thioredoxin glutathione reductase (TGR), Q962Y6 | 3% of 360,000 active | Potency, µM (series often up to 114 µM), for inactives: at the highest dose activity change, negative = inhibition, usual class: inhibitors | purified TGR, DTNB reduction, TNB absorbance 405 nm; also: nearly all actives have a fitted effect of over 60% in size
#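 TGR 20 nM + NADPH 100 uM (dispensed conc.), cpd preinc 15 min RT; start with NADPH (500 uM addition) then DTNB (15 mM addition). Kinetic TNB absorbance, 405 nm filter. Four-parameter Hill fit across titration.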
# TbPYK inhibitor: qHTS of Trypanosoma Brucei Inhibitors; pyruvate kinase (Trypanosoma brucei), Q57TT1; TbPYK enzyme, Kinase-Glo Plus ATP luminescence, 45 min; Potency, µM (top dose mostly 76.8 µM), without a hit: top-dose activity, negative = inhibition, hits mostly inhibitors; 0.12% of 410,000 active; AID 624173, 2012; also: nearly all actives have a fitted effect of over 50% in size
#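 Luminescent Kinase-Glo Plus end-point after 45 min room-temperature reaction of T. brucei pyruvate kinase started with 130 uM ADP (final). Buffer TEA 50 mM pH 7.2 with KCl, MgCl2, BSA, Tween-20; titration-based qHTS with fitted concentration-effect curves.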
# * hit, by the source's call; ? = inconclusive; . = not tested or not shown. Compounds with a hit are over-represented: about 3.3% of the library has one in this group of screens. Unless noted, calls follow the shape of the dose curve; as a rule, active = well fitted curve in the direction sought with a large enough effect; inconclusive = small, poorly fitted or top-dose-only effect, or another doubt; inactive = no such curve, though single readings can be large; an effect the other way counts as inactive or inconclusive. % is scaled to controls: 0 for no effect and ±100 for the full control effect; potency is read from the fitted curve at half-maximal effect.
SMILES,LmPK inh,FBPA Giardia inh,RE007 growth inh,Sm TGR inh,TbPYK inhibitor
C[n+]1cccc2ccc3c(c21)OC(N)=C(C#N)C3c1ccccc1 (stereo unspecified),-1%,?,-25%,-10%,-4%
Cc1ccc2[nH]c(=O)c3cc(C(=O)NC4CCC(C)CC4)sc3c2c1 (stereo unspecified),.,.,.,15%,-1%
COc1cc(/C=N/NS(=O)(=O)c2ccc(C)c([N+](=O)[O-])c2)cc([N+](=O)[O-])c1O,2%,-20%,-1%,?,-14%
COC(=O)c1c(NC(=O)CN2CCN(c3cccc(Cl)c3)CC2)sc(C)c1C,-6%,0%,2%,2%,0%
CN(CC(=O)Nc1ccc(F)cc1)C(=O)c1cc(-c2ccco2)nc2ccccc12,.,.,6%,11µM*,-14%
COc1ccc(C2CC(c3ccco3)n3ncnc3N2)cc1 (stereo unspecified),4%,4%,5%,-2%,-13%
C#CCNC(=O)C1=C[C@H](C2CCCCC2)[C@@H](CCCO)[C@H](OCC)O1,4%,4%,12%,18µM*,-1%
O=C(/C=C/c1ccco1)NC(=S)Nc1nc(-c2ccc(Cl)cc2)cs1,2%,1%,-24%,-4%,-11%
CCOc1cc(C(=O)NC(=S)Nc2ccc(Cl)c(C(=O)O)c2)cc(OCC)c1OCC,3%,-16%,-15%,32µM*,-7%
CCOc1ccc(NC2=C(Cl)C(=O)N(C3CCCCC3)C2=O)cc1,1%,0%,-7%,7%,-2%
CCCN1C(=O)CC(c2ccco2)Sc2ccccc21 (stereo unspecified),2%,2%,-15%,14µM*,-19%
COc1ccc(C2=C/C(=C\c3ccc(OC(C)=O)cc3)C(=O)O2)cc1,5%,4%,-29%,50µM*,-7%
CN1CCN(S(=O)(=O)c2cnc(Cl)c(Br)c2)CC1,-1%,5%,-4%,1%,-12%
N#Cc1ccccc1NC(=O)C(=O)NCCc1csc(-c2ccc(F)cc2)n1,.,.,.,-2%,3%
CCN(CC(=O)NCc1cccs1)C(=O)c1ccc([N+](=O)[O-])o1,.,.,-1%,45µM*,1%
COC(=O)c1ccccc1NC(=O)C1CCN(C(=O)c2cc(OC)cc(OC)c2)CC1,-3%,5%,12%,5%,0%
O=C(NC12CC3CC(CC(C3)C1)C2)N1CCN(C(=O)C2CCCO2)CC1 (stereo unspecified),5%,2%,-2%,-11%,0%
Cc1ccc2[nH]c(=O)c(CN(Cc3ccco3)S(=O)(=O)c3c(C)ccc4nsnc34)cc2c1,-3%,-8%,-10%,28µM*,-13%
CC(C)C(=O)Nc1cccc(C(=O)NCc2ccc(S(N)(=O)=O)cc2)c1,-6%,0%,-12%,3%,7%
O=[N+]([O-])c1ccc2c(c1)/C(=N\O)c1ccccc1-2,12%,4%,5%,9%,11%
O=C(CCl)Nc1cccc(S(=O)(=O)N2CCCCCC2)c1,4%,3%,.,11µM*,-4%
Cc1cc(=O)[nH]c(SCC(=O)Nc2ccc(F)cc2)c1C#N,-1%,11%,-1%,2%,-11%
CC1=C(C(=O)Nc2ccccc2F)C(c2ccsc2)C2=C(CC(c3ccccc3)CC2=O)N1 (stereo unspecified),1%,.,-18%,-14%,-3%
O=C(NCc1ccco1)c1ccccc1NS(=O)(=O)c1ccc(Cl)s1,11%,16%,2%,28µM*,-16%
CC(=O)Nc1ccc(SCCN2CC[C@@H](C(C)(C)C)CCC2=O)cc1,.,.,-1%,-1%,-9%
SMILES,LmPK inh,FBPA Giardia inh,RE007 growth inh,Sm TGR inh,TbPYK inhibitor
O=C(CSc1nccc(=O)[nH]1)Nc1ccc(F)c([N+](=O)[O-])c1,0%,-1%,9%,-6%,-5%
CCN1/C(=C/c2ccc3cc(C)cc(C)c3[n+]2CC)Sc2cc(C)ccc21,-10%,-1%,?,-18%,-16%
O=C(Cn1cc([N+](=O)[O-])cn1)Nc1ccc(Cn2cc(Br)cn2)cc1,3%,4%,.,-6%,-3%
CCOC(=O)C(N)CSC1CC(=O)N(c2ccc(OC)cc2)C1=O (stereo unspecified),3%,-29%,-6%,32µM*,4%
COC(=O)N1C(=O)[C@@](c2ccccc2)(C2CCCC2)N1C(=O)OC,-1%,-3%,10%,?,-1%
CCOC(=O)C1CCCN(c2c(N3CCN(C4CCCCC4)CC3)c(=O)c2=O)C1 (stereo unspecified),2%,2%,-2%,2%,-2%
COc1cccc(C2C(C(C)=O)=C(C)Nc3ncnn32)c1 (stereo unspecified),-4%,-7%,-8%,4%,2%
N#Cc1cnc(Nc2nc3ccccc3o2)nc1-c1ccccc1,-2%,0%,-13%,1%,-11%
Cc1cc(NC(=O)CSc2nnc(-c3ccc(Br)o3)n2Cc2ccccc2)no1,-2%,7%,10%,-7%,4%
CCOc1ccccc1NC(=O)CN1CCN(C(=O)C2CCCO2)CC1 (stereo unspecified),-1%,.,6%,2%,-2%
CCOc1ccc(N2CC(C(=O)NCc3ccc4c(c3)OCO4)CC2=O)cc1 (stereo unspecified),-11%,0%,3%,11%,-5%
O=C(CN1CCCN(S(=O)(=O)c2ccc(Br)cc2)CC1)Nc1cccc(C(F)(F)F)c1,.,.,.,35µM*,0%
CSc1nc(O)c(C(c2ccccc2)c2c(O)nc(SC)[nH]c2=O)c(=O)[nH]1,-1%,-12%,3%,7.9µM*,-14%
COc1ccc(C)cc1NC1=C(Cl)C(=O)N(C2CCCCC2)C1=O,5%,.,-19%,45µM*,-4%
Cc1nc2ccc(NC(=S)NCc3ccccc3)cc2nc1C,1%,?,30%,40µM*,-1%
Cc1onc(-c2ccccc2)c1C(=O)N(Cc1ccco1)Cc1cccs1,1%,?,5%,18µM*,4%
Cc1ccc(NC(=S)Nc2ccc3nc(-c4ccccn4)c(-c4ccccn4)nc3c2)cc1C,2%,1.3µM*,-4%,-29%,1%
CC(NS(=O)(=O)c1ccc(Br)cc1)C(=O)NCc1ccc2c(c1)OCO2 (stereo unspecified),3%,4%,16%,5%,3%
CCOC(=O)c1ccc(N2C(=O)CC(SCC(N)C(=O)OCC)C2=O)cc1 (stereo unspecified),5%,-1%,-18%,14µM*,-4%
O=C(/C=C/c1c(Cl)cccc1Cl)n1cccn1,-10%,1%,-26%,18µM*,3%
O=C(C1=C[C@H](c2ccccc2)C[C@H](OCCCCO)O1)N1CCOCC1,0%,7%,5%,45µM*,1%
O=C(O)/C(=C\c1ccc(-c2ccccc2[N+](=O)[O-])o1)c1ccccc1,-16%,-14%,-14%,35µM*,1%
COc1ccc(C2=CC(=O)C=CC2=O)cc1,2.5µM*,16µM*,.,0.89µM*,.
c1coc(C2Nc3cccc4cccc(c34)N2)c1,-14%,?,.,7.9µM*,.
O=C(c1ccco1)N1CCN(Cc2cc(=O)oc3cc(O)ccc23)CC1,.,.,-11%,45µM*,-4%
